Data as given in PubChem BioAssay (NCI).
Compounds without any hit were thinned out: in the full panel of roughly 83,000, 20% have a hit.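 Values shown are percent growth following 48 h exposure of cells in 96-well plates to a single concentration of compound; below 10 was considered active.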 Values without a mark were called inactive. Activity calls are given as the source filed them.

These compounds were tested on OVCAR-8 ovarian (assay: NCI-60 one-dose screen, 48 h (100 = growth as untreated, 0 = no growth, -100 = all killed)). Conditions: 10 µM unless noted.
Procedure: Growth inhibition of the OVCAR-8 human tumor cell line is measured as a screen for anti-cancer activity. Cells are grown in 96 well plates and exposed to the test compound for 48 hours. Compounds are tested at a single concentration, which is 10^-5 M for most compounds. The reported endpoint is percent growth (GI% or GIPRCNT), where numbers from 0 - 100% represent growth inhibition, and numbers from -100% - 0 represent cell death. For example, a value of 40 represents 60% growth inhibition. A value of 0 means no net growth occurred over the course of the experiment. A value of -40 indicates 40% of cells at the beginning of the experiment died by the end of the experiment. A value of -100 means all cells are dead at the end of the experiment.
NCI-60 Human Tumor Cell Lines Screen was performed using the standard one-dose NCI protocol, which is described in more detail at https://dtp.cancer.gov/discovery_development/nci-60/default.htm.
Compounds with GIPRCNT values below 10 were considered active. Activity score was based on GIPRCNT using the following formula: […]
Score is 0 for GIPRCNT values of 100 or above, 50 for GIPRCNT values of 0, and 100 for GIPRCNT values of -100.
`N#C[S-].[Au+].c1ccc(CN2[CH-]N(Cc3ccccc3)C(c3ccccc3)=C2c2ccccc2)cc1` was tested, and the growth was 12.1%.
In the case of `Cn1cc(-c2csc(-c3cn(CCCCN4CCCCC4)c4ccccc34)n2)c2cccnc21`, the growth is reported as -58.8% (active).
`N#Cc1c(Br)n(C2OC(CO)C(O)C2O)c2ncnc(N)c12` (stereo not given) gave a growth of 35.2%.
Compound `O=C(N/N=C\c1ccc(N(CCCl)CCCl)cc1)c1cccc([N+](=O)[O-])c1` has a growth of 63.4%.
With `COc1ccc(/C=C\c2cc(OC)c(OC)c(OC)c2)cc1OCC(=O)Nc1nc2ccc(F)cc2s1` the growth was 29.2%.
`Nc1cc2nc3ccccc3nc2cc1N` was tested, and the growth was 83%.
In the case of `CC(=O)OCC1O[C@@H]([S-])C(OC(C)=O)[C@H](OC(C)=O)[C@@H]1OC(C)=O.[Au+].c1ccc(CN2[CH-]N(Cc3ccccc3)C(c3ccccc3)=C2c2ccccc2)cc1`, the growth is reported as 53.2%.
In the case of `CC[C@@H]1[C@@H](C)O[C@@](O)([C@@H](C)[C@H](O)[C@H](C)[C@H]2OC(=O)/C=C/C=C/[C@H](C)[C@@H]([C@@H](C)[C@@H](O)[C@H](C)[C@@]3(O)C[C@@H](O[C@H]4C[C@@H](O)[C@H](O)C(C)O4)[C@H](CC)[C@@H](C)O3)OC(=O)/C=C/C=C/[C@@H]2C)C[C@H]1O[C@@H]1C[C@@H](O)[C@H](O)C(C)O1` (stereo not given in full), the growth is reported as -75.9% (active).
Work on `Cn1cc(C=O)c2nccnc21` yielded a growth of 104%.
Work on `CCN(CC)c1ccc2c(c1)OC(N)=C(C#N)C2c1cc(OC)c2c(c1)OCO2` (stereo not given) yielded a growth of 17.6%.
`CC(=O)O[C@H]1C(=O)[C@@]2(C)[C@H]([C@H](OC(=O)c3ccccc3)[C@]3(O)C[C@H](OC(=O)[C@H](OC(=O)OCC4COC(C)(C)O4)[C@@H](NC(=O)c4ccccc4)c4ccccc4)C(C)=C1C3(C)C)[C@]1(OC(C)=O)CO[C@@H]1C[C@@H]2O` (stereo not given in full) gave a growth of 39.3%.
Compound `O=NNc1ccccn1` has a growth of 80.3%.
`Clc1ccc(N2COOC3(OOC2)C2CC4CC(C2)CC3C4)cc1` showed a growth of 46.6%.
With `O=[N+]([O-])CC(c1ccccc1Cl)c1c(-c2ccccc2)[nH]c2ccccc12` (stereo not given) the growth was 40.4%.
For `Fc1ccc2c(c1)c(-c1nc(-c3c[nH]c4ncccc34)cs1)cn2CCCCN1CCCCC1`, the growth was -82.9% (active).
`CCC1CN1CCCCN1CC1CC` (stereo not given) showed a growth of 101%.
`N#CC1(c2ccccc2)CCN(Cc2ccccc2)CC1` was tested, and the growth was 104%.
`COP(=O)(OC)C(O)c1ccc(Cl)cc1` (stereo not given) was tested, and the growth was 108%.
Work on `CCOC(=O)[C@@H](C)C[C@H](Cc1ccccc1)NC(=O)c1csc([C@@H](C[C@H](C(C)C)N(C)C(=O)[C@@H](NC(=O)[C@H]2C[C@H](O)CCN2C)C(C)C)OC(C)=O)n1` yielded a growth of 14.8%.
`C[C@@]12CC=C3c4nc(Nc5cccc(O)c5)sc4CC[C@]3(C)[C@H]1CC[C@]1(C)C(=O)CC[C@@H]21` was tested, and the growth was 17.9%.
Compound `COC(=O)[C@@H](C)C[C@H](Cc1ccccc1)NC(=O)c1nc([C@@H](C[C@H](C(C)C)N(C)C(=O)[C@@H](NC(=O)[C@H]2CCCN2C)C(C)C)OC(C)=O)sc1C` has a growth of 14.5%.
With `COc1ccc(/C(C)=C(\c2ccc(OCCN3CCOCC3)cc2)c2ccc(OC(=O)Cc3ccccc3)cc2)cc1` the growth was 100%.
With `CCn1c2ccccc2c2cc(C(=O)c3cccc4c3CCCN4)ccc21` the growth was 113%.
With `CC1=C(CNO)C2=C(C)C3(CC3)[C@@](C)(O)C(=O)C2=C1` the growth was 34.5%.
Compound `COc1cc([N+](=O)[O-])c2nc(C)ccc2c1[N+](=O)[O-]` has a growth of 89.1%.
`CC[C@H](C)[C@H](NC(=O)N[C@@H](C)c1ccccc1)C(=O)N(C)[C@H](C[C@@H](OC(C)=O)c1nc(C(=O)N[C@@H](Cc2ccccc2)C[C@H](C)C(=O)OC)cs1)C(C)C` showed a growth of 11.6%.
Work on `[Cl][Hg][c]1cc[c]([Hg][Cl])o1` yielded a growth of 65.1%.
In the case of `ClCCN(CCCl)c1ccc(/C=N\N=C\c2ccc(N(CCCl)CCCl)cc2)cc1`, the growth is reported as 33.8%.
For `COc1ccc2c(c1)c(-c1nc(-c3cn(C)c4ncccc34)cs1)cn2CCN1CCOCC1`, the growth was 29.2%.
Compound `CC(C)(C)N1CC1C#N` (stereo not given) has a growth of 103%.
For `CC1(C)CN1P(=O)(N1CC1(C)C)N1CC1(C)C` (stereo not given), the growth was 90.5%.
`O=C([O][Hg][c]1ccccc1)c1ccccc1` was tested, and the growth was -29% (active).
Work on `COC[C@@H]1C[C@@]2(C)[C@@H](CC[C@@H]3[C@@H]2CC[C@@]2(C)[C@H]3CC[C@]2(C)O)CC1=O` yielded a growth of 95.8%.
`CC1(C)C(C(=O)c2cn(CCCCF)c3ccccc23)C1(C)C` showed a growth of 82%.
In the case of `CC[C@H](NC(=O)[C@H]1CCCCN1C)C(=O)N(C)[C@H](C[C@@H](OC(C)=O)c1nc(C(=O)N[C@@H](Cc2ccccc2)C[C@H](C)C(=O)O)cs1)C(C)C`, the growth is reported as 9.15% (active).
`O=C(O)C(Cl)(Cl)C(F)(F)F` gave a growth of 112%.
Work on `C=CC[PH+](c1ccccc1)c1ccccc1.C=CC[PH+](c1ccccc1)c1ccccc1.[Cl][Pt][Cl]` yielded a growth of 20%.
For `CNC(=O)Oc1ccc(C(C)(C)C)cc1OC(=O)NC`, the growth was 100%.
With `CC12CC(=O)C3(SC#N)C(CCC4=CC(=O)CCC43C)C1CCC2=O` (stereo not given) the growth was 89.6%.
For `COc1ccc(/C=C\c2cc(OC)c(OC)c(OC)c2)c(NS(=O)(=O)c2ccc(C)cc2)c1O`, the growth was 25.1%.
